Composite z-score and z-score data for six compounds are collected here from PubChem BioAssay.

Assay [1] is described as follows: compounds binding Alexa647 anti-His antibody – biochemical, small-molecule microarray, 635 nm fluorescence, artefact control for SMM control protein annotation, primary screen (AID 1128).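 Further: score merges feature fluorescence with signal-to-noise for each printed compound spot.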 Particulars: higher = more signal.
The subject of assay [2] is Human papillomavirus type 1a E7 protein (residues 1-88). As to the kind of experiment: HPV1a E7 small-molecule binders, primary screen, biochemical, small-molecule microarray, residues 1-88, 635 nm (AID 1129). Particulars: small-molecule microarray binding, fluorescence 635 nm; higher = more signal.
For assay [3], the target named is Focal adhesion kinase 1 (Homo sapiens) (UniProt Q05397). As to the kind of experiment: PTK2 protein binding on printed compound slides – biochemical, small-molecule microarray, 635/667 nm fluorescence, BSA, DTT, primary screen (AID 1130).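 Further: composite of spot emission at 667 nm and signal to noise over triplicate slides.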 Particulars: 635 nm fluorescence, higher = more signal.
The subject of assay [4] is Fibrinogen (Alexa647-labelled). As to the kind of experiment: Alexa647-fibrinogen binding to printed small molecules – biochemical, small-molecule microarray, 635/667 nm fluorescence, artefact control for SMM control-protein annotation, profiling panel (AID 1131).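 Further: z-score merges 667 nm fluorescence with per-spot signal-to-noise over triplicate slides.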 Particulars: fibrinogen-A647 binding fluorescence, higher = more signal.
The target in assay [5] is Follistatin (Homo sapiens) (UniProt P19883). As to the kind of experiment: FST protein binding to printed compounds – biochemical, small-molecule microarray, 635/667 nm fluorescence, primary screen (AID 1132). As to conditions: 635 nm fluorescence, higher = more signal.
Assay [6] addresses Fibroblast growth factor 2 (Homo sapiens) (UniProt P09038). As to the kind of experiment: basic fibroblast growth factor binding to printed compounds – biochemical, small-molecule microarray, 635/667 nm fluorescence, primary screen (AID 1133). As to conditions: FGF2, fluorescence 635/667, higher = more signal.
The nature of assay [7]: JC-1 mitochondrial potential readout, lung cancer cells – cell-based, A549, JC-1 fluorescence, basal, 24 h, 100 nL, profiling panel (AID 1138).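 Further: A549 lung adenocarcinoma cells under basal conditions with no added stimulus; test concentration not given here.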 Particulars: higher = more signal.
For assay [8], the system named is Lefty1. As to the kind of experiment: Lefty1 protein binding to printed compounds – biochemical, small-molecule microarray, 635/667 nm fluorescence, primary screen (AID 1139). As to conditions: fluorescence 635/667, higher = more signal.
Assay [9] relates to wheat germ agglutinin (Triticum aestivum), Alexa647-labelled. Description: Alexa647-WGA lectin binding to printed small molecules – biochemical, small-molecule microarray, 635/667 nm fluorescence, artefact control for SMM control-protein annotation, profiling panel (AID 1140).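 Further: score merges 667 nm feature emission with signal to noise over triplicate slides.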 Particulars: WGA-A647 binding, 635 nm fluorescence, higher = more signal.
Assay [10] addresses Luciferin 4-monooxygenase (Photinus pyralis) (UniProt P08659). Description: inhibition of purified Photinus pyralis luciferase – biochemical, luminescence, purified enzyme, 2006 set, primary screen (AID 1141).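 Further: cell-free assay with purified firefly luciferase at 100 ng per well in PBS; test concentration not given here.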 Particulars: purified firefly luciferase, SteadyGlo luminescence, 30 min; higher = more signal, called active from +8 up or from −8 down.
Assay [11] deals with Wnt5a (protein binding on small-molecule microarray). As to the kind of experiment: small molecules binding Wnt5a protein – biophysical, small-molecule microarray, 635/667 nm fluorescence, primary screen (AID 1142).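 Further: fluorescence read at 667 nm with signal to noise per printed feature.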 As to conditions: 635 nm fluorescence, higher = more signal.
A short description of assay [12]: ATP-based viability of Huh7 replicon cells – cell-based, CellTiter-Glo luminescence, basal, 48 h, cytotoxicity control for HCV replication inhibitor project, primary screen (AID 1143).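 Further: Huh7 hepatoma cells carrying a hepatitis C replication reporter with no stimulus; test concentration not given here.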 Particulars: higher = more signal, called active from +8 up or from −8 down. (Replicon systems follow genome replication, usually without infectious particles.)
The nature of assay [13]: Pseudomonas biofilm growth suppression – PAO1 strain, BacTiter-Glo luminescence, LB-PBS, primary screen (AID 1144). As to conditions: P. aeruginosa PAO1 biofilm, 12 h, higher = more signal.
The nature of assay [14]: basal CRE-LacZ reporter activity in PC12 – cell-based, unstimulated, primary screen (AID 1145). Particulars: no forskolin, luminescence, 4.5 h, higher = more signal, called active from +8 up or from −8 down.
A short description of assay [15]: forskolin-driven CRE-LacZ activity in PC12 – cell-based, CRE-LacZ reporter, forskolin-stimulated, primary screen (AID 1146).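 Further: PC12 cells with 6xCRE LacZ reporter stimulated by forskolin 10 µM; beta-galactosidase reporter signal reflecting CREB driven transcription.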 Particulars: luminescence, 4.5 h, higher = more signal, called active from +8 up or from −8 down.
Assay [16] concerns the target Streptavidin (Streptomyces avidinii) (UniProt P22629). Description: compounds binding control protein streptavidin – biophysical, small-molecule microarray, 635/667 nm fluorescence, artefact control for SMM compound annotation, primary screen (AID 1147).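 Further: signal reflects streptavidin binding to arrayed compounds as a control protein.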 As to conditions: higher = more signal.
Assay [17] can be described thus: probe aInhba binding on compound microarray – biochemical, small-molecule microarray, 635/667 nm fluorescence, primary screen (AID 1148).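 Further: score merges 667nm spot fluorescence with signal-to-noise for antibody binding to printed compounds.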 Particulars: higher = more signal.
The target of assay [18] is Torsin-1A (Homo sapiens) (UniProt O14656). Description: TOR1A wild-type binding on microarray – cell lysate, small-molecule microarray, lysate, 635/667 nm, primary screen (AID 1149). As to conditions: COS7 hTOR1A-WT lysate, 635 nm fluorescence, higher = more signal.
For assay [19] the target is unchanged. As to the kind of experiment: torsin A mutant lysate binding on microarrays – cell lysate, small-molecule microarray, COS7 lysate, 635/667 nm fluorescence, primary screen (AID 1150).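 Further: score pools 667 nm emission and signal to noise measuring lysate protein binding.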 As to conditions: COS7 hTOR1A mutant lysate, 635 nm fluorescence, higher = more signal.
For assay [20], the system named is Sonic hedgehog protein (Shh). Description: Sonic hedgehog microarray binding compounds – biochemical, small-molecule microarray, 635/667 nm fluorescence, primary screen (AID 1151).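 Further: Shh protein binding to compounds spotted on small-molecule microarray slides; score combines spot fluorescence intensity with signal-to-noise across triplicate slides.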 As to conditions: 635 nm fluorescence, higher = more signal.

The source made the active and inactive calls. Unless noted, how the calls were made is not given here.

Sequence of Streptavidin (Streptomyces avidinii) (P22629 whole entry, looked up): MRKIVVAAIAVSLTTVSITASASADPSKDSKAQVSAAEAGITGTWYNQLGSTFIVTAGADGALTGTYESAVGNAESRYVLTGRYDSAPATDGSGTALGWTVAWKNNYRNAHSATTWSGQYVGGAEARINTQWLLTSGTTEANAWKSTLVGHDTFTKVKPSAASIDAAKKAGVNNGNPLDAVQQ
Sequence of Follistatin (Homo sapiens) (P19883 whole entry, looked up): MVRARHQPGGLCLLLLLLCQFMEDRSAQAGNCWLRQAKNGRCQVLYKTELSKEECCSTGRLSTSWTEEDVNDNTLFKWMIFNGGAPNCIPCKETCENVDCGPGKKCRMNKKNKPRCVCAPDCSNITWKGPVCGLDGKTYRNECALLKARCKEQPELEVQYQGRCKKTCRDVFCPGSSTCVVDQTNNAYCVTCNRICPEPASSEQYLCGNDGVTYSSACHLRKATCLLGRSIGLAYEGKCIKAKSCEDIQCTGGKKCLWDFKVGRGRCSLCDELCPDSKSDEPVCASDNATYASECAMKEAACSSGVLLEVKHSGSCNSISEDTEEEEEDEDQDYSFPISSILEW
Sequence of Luciferin 4-monooxygenase (Photinus pyralis) (P08659 whole entry, looked up): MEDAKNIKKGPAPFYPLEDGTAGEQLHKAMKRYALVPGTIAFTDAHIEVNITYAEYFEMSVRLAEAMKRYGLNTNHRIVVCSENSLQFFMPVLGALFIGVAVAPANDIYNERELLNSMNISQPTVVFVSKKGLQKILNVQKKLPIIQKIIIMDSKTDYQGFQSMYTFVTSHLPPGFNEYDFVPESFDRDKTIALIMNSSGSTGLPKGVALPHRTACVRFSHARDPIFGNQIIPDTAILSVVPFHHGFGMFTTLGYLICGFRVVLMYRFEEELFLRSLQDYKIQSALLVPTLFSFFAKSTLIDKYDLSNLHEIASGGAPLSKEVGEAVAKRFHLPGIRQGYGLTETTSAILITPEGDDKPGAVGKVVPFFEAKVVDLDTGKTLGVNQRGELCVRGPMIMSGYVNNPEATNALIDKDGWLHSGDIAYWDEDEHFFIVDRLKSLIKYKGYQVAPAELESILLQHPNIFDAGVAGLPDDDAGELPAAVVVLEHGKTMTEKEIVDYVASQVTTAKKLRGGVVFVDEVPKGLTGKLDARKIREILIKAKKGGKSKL
Sequence of Torsin-1A (Homo sapiens) (O14656 whole entry, looked up): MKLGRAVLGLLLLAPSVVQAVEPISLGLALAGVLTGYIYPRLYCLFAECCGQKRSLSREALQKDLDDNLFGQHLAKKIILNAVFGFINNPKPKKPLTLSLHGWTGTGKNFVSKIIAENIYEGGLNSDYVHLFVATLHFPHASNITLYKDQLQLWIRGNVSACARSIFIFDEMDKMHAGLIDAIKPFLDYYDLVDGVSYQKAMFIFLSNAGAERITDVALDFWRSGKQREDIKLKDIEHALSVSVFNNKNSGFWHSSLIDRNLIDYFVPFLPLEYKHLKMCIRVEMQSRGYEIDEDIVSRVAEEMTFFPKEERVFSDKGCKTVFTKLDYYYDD
Sequence of Fibroblast growth factor 2 (Homo sapiens) (P09038 whole entry, looked up): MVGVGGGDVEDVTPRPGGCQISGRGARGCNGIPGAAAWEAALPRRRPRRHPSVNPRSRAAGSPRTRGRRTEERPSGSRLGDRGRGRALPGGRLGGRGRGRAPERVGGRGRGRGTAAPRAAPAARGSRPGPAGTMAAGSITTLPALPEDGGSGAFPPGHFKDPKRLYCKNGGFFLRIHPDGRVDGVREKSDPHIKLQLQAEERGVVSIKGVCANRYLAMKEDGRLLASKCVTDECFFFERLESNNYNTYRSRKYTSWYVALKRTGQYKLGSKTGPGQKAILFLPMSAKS
Sequence of Focal adhesion kinase 1 (Homo sapiens) (Q05397 whole entry, looked up): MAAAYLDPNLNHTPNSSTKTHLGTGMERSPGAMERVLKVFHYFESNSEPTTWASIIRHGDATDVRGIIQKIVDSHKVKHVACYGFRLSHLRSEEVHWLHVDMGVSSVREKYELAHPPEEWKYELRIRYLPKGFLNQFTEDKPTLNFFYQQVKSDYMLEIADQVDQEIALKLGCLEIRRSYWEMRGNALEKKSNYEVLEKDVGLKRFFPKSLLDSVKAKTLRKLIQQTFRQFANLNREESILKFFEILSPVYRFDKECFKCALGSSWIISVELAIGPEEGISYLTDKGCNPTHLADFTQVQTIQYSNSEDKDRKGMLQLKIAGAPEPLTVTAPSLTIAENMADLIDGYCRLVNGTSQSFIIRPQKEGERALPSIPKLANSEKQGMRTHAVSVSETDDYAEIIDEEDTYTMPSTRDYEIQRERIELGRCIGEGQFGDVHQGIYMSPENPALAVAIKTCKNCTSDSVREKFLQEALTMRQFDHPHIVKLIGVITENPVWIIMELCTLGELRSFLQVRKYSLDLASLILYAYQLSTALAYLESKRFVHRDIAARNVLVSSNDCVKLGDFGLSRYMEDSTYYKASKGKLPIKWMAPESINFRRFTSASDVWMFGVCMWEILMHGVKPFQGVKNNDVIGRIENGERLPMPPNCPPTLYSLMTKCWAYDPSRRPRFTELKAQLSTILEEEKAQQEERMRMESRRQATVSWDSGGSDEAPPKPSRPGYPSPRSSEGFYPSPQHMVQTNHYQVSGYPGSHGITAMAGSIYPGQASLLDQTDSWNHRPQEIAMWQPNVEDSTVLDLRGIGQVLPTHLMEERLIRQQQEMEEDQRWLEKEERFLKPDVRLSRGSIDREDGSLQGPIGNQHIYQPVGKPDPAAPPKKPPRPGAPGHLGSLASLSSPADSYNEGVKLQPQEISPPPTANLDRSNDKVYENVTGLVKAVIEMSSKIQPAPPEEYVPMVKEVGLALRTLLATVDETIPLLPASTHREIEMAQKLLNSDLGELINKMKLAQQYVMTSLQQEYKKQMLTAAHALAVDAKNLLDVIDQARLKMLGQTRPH

Regarding `O=C1O[C@H](c2ccccc2)[C@H](c2ccccc2)N2[C@H]1[C@@H](C(=O)Nc1nc3ccccc3s1)[C@]1(C(=O)Nc3ccccc31)[C@H]2c1ccccc1OCCO`, the composite z-score in assay [1] was 1.71; in assay [2], 0.813; in assay [3], 0.832; in assay [4] it was 0.966; in [5], 0.453; in assay [6] it was 0.64. The composite z-score in assay [8] was 0.0835; in assay [9], 1.02; in assay [11], -0.023; in assay [16], 1.25; in assay [17], 0.161; in [18], 0.869. Further, the composite z-score is 1.11 in assay [19] and 0.465 in assay [20]. Moreover, the z-score in assay [7] is -1.84; in [10], 0.389 (inactive); in assay [12], -4.68 (inactive); in assay [13], -0.804 (inactive); in assay [14], 0.272 (inactive); in assay [15] it was 0.519 (inactive).

For the compound `COCCOC(=O)N1C(=O)[C@@]2(c3cc(C#CCNC(N)=O)ccc31)[C@H](C(=O)Nc1nc3ccccc3s1)[C@H]1C(=O)O[C@H](c3ccccc3)[C@H](c3ccccc3)N1[C@@H]2c1ccc(O)cc1`, the composite z-score in assay [1] was found to be 0.216; in assay [2] it was 0.93; in assay [3], 0.164; in [4], 0.9; in assay [5] it was 1.31; in assay [6], 0.802. In addition, the composite z-score in assay [8] is 0.392; in [9] it was 0.934; in assay [11] it was 0.0623; in assay [16] it was 0.753; in assay [17], 0.189; in assay [18], -0.227. The composite z-score in [19] was -0.023; in assay [20], 0.527. Moreover, the z-score in assay [7] was -2.44; in assay [10], -0.518 (inactive); in assay [12], 0.284 (inactive); in assay [13] it was 0.326 (inactive); in assay [14], -0.168 (inactive); in assay [15], -0.227 (inactive).

With `CC(C)c1ccc(NN2C(C(O)C3CCCCC3)C=CC3C(=O)N(c4ccccc4)C(=O)C32)cc1` (stereo not given), the composite z-score was found to be 1.04 in [1]; 1.21 in assay [2]; 0.401 in assay [3]; 0.987 in assay [4]; 0.946 in assay [5]; 0.66 in [6]. Also, the composite z-score is 1.29 in assay [8]; 1.27 in assay [9]; 0.283 in assay [11]; 1.88 in [16]; 0.0968 in assay [17]; -0.147 in assay [18]. Also, the composite z-score in [19] stood at 0.316; in assay [20], 0.771. For the same compound, the z-score in assay [7] is 0.257; in assay [10] it was -1.36 (inactive); in assay [12], -0.575 (inactive); in assay [13], -1.15 (inactive); in assay [14], 0.0467 (inactive); in [15] it was 0.337 (inactive).

`COC(=O)[C@H]1N=C(c2ccc(OCCCO)cc2)O[C@H]1c1ccccc1N=[N+]=[N-]`: the composite z-score was 0.608 in assay [1]; 1.16 in assay [2]; 2.19 in assay [3]; 0.936 in [4]; 0.562 in [5]; -0.0231 in assay [6]. In addition, the composite z-score was -0.401 in [8]; 0.733 in assay [9]; 0.563 in [11]; 0.489 in assay [16]; 0.317 in assay [17]; 0.698 in assay [18]. In addition, the composite z-score in [19] is 0.175; in [20], -0.207. The z-score in assay [7] was -0.512; in assay [10], -19.2 (active); in [12] it was -2.38 (inactive); in assay [13], -0.17 (inactive); in assay [14] it was 1.18 (inactive); in assay [15], 0.226 (inactive).

Turning to `CS(=O)(=O)CCOC(=O)C1=CC(CCCO)=CC(C2CC2)N(Cc2sc3ccccc3c2Cl)C=C1C(=O)OCCS(C)(=O)=O` (stereo not given), the composite z-score amounted to 2.14 in assay [1]; 1.04 in [2]; 0.435 in assay [3]; 0.753 in [4]; 1.3 in assay [5]; 0.897 in assay [6]. The composite z-score in [8] was 1.23; in assay [9] it was 1.03; in assay [11] it was 0.296; in assay [16] it was 1.41; in assay [17] it was 0.523; in assay [18], 1.15. Moreover, the figures for the composite z-score in assay [19] and in assay [20] were 1.48 and 1.41, respectively. In addition, the z-score is 0.995 in assay [7]; -1.14 (inactive) in assay [10]; -2.27 (inactive) in assay [12]; -0.15 (inactive) in assay [13]; 2.57 (inactive) in [14]; -0.655 (inactive) in assay [15].

Regarding `CC(C)c1ccc(NN2C(C(O)C(C)c3ccccc3)C=CC3C(=O)N(c4ccccc4)C(=O)C32)cc1` (stereo not given), the composite z-score in assay [1] worked out at 1.63; in assay [2], 1.17; in assay [3] it was 0.531; in assay [4], 0.988; in assay [5] it was 1.2; in [6], 0.558. Also, the composite z-score in assay [8] stood at 0.155; in assay [9], 1.19; in assay [11], 0.981; in assay [16] it was 2.11; in assay [17], 0.864; in assay [18] it was 0.326. Besides, the composite z-score in assay [19] was 1.12; in [20] it was 0.461. The z-score is -0.864 in assay [7]; 0.222 (inactive) in assay [10]; 0.0469 (inactive) in [12]; -0.692 (inactive) in assay [13]; 0.619 (inactive) in assay [14]; 0.939 (inactive) in assay [15].
